Results on 40 molecules are retold here after PubChem BioAssay (NCI).

About 83,000 compounds went through this panel and 20% of them were active in at least one assay; those are over-represented in the sample as a whole.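 Activity criterion: percent growth below 10, measured after cells in 96-well plates were exposed to a single compound concentration for 48 hours.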 A number with no mark means an inactive call.

The test system of this assay is KM12 colon. Kind of assay: NCI-60 one-dose screen, 48 h (100 = growth as untreated, 0 = no growth, -100 = all killed). Conditions: 10 µM unless noted. The procedure:
Growth inhibition of the KM12 human tumor cell line is measured as a screen for anti-cancer activity. Cells are grown in 96 well plates and exposed to the test compound for 48 hours. Compounds are tested at a single concentration, which is 10^-5 M for most compounds. The reported endpoint is percent growth (GI% or GIPRCNT), where numbers from 0 - 100% represent growth inhibition, and numbers from -100% - 0 represent cell death. For example, a value of 40 represents 60% growth inhibition. A value of 0 means no net growth occurred over the course of the experiment. A value of -40 indicates 40% of cells at the beginning of the experiment died by the end of the experiment. A value of -100 means all cells are dead at the end of the experiment.
NCI-60 Human Tumor Cell Lines Screen was performed using the standard one-dose NCI protocol, which is described in more detail at https://dtp.cancer.gov/discovery_development/nci-60/default.htm.
Compounds with GIPRCNT values below 10 were considered active. Activity score was based on GIPRCNT using the following formula: […]
Score is 0 for GIPRCNT values of 100 or above, 50 for GIPRCNT values of 0, and 100 for GIPRCNT values of -100.
For the molecule `CN(C)c1ccc(/C=C/C(=O)c2ccc(NC(N)=O)cc2)cc1`, the growth is 98.5%.
`N#CCCN1C(=O)CCC1C(=O)O` (stereo not given): the growth is 103%.
For the molecule `C=C1C(=O)C2CCN1CC2`, the growth was 102%.
Regarding `CC(C)c1ccccc1NC(=O)N1CCC(C(C)C)CC1`, the growth is 113%.
In the case of `Nc1cc(F)ccc1[N+](=O)[O-]`, the growth is 104%.
Turning to `CCNc1ncnc2[nH]ncc12`, the growth is 103%.
Take `CCN(CC)CCOC(=O)Nc1c(C(C)C)cccc1C(C)C`: the growth is 105%.
`CC(=O)N(CCCCCCN(C(C)=O)C(C)=O)C(C)=O`: the growth was 99.2% [100 µM].
`CC(C)(CC(=O)O)CC(=O)O`: the growth is 100%.
Then `CCOC(=O)c1c(C)[nH]c(C)c1C=O`, with 104%; and `OC(CCN1CCCCC1)(c1ccccc1)c1ccccc1`, with 113%.
The figure for `O=c1[nH]c(=O)c2cc(Cl)cc(Cl)c2[nH]1` is 106%; for `O=C1C=Cc2ccccc2/C1=C/c1[nH]c(=O)[nH]c1O` it is 40.2%; for `Ic1cccs1` it is 103%.
On to `COc1ccc(C(=O)/C(=N/Nc2ccccc2)c2ccc(OC)cc2)cc1`, for which the growth is 90%.
`COC(c1ccc2c(c1)OCO2)C(C)Br` (stereo not given): the growth was 93.5%.
Turning to `CC(=O)/C(C)=N\OC(=O)Nc1ccccc1`, the growth is 101%.
The figure for `C=CCc1cc(OC)c(OC)c(OC)c1` is 88.7%; for `CC1(C)OC(=O)CC1=O` it is 102%; for `CN(C(=S)S(=O)(=O)C12CC3CC(CC(C3)C1)C2)c1ccccc1` it is 109%.
Then `C[C@H](CCC[C@H](C)OS(=O)(=O)c1ccccc1)OS(=O)(=O)c1ccccc1`, with 107%; and `Cc1cc(NC(=O)c2ccccc2)c(Cl)cc1N`, with 106%; and `Cc1cccc2ccccc12`, with 106%.
Regarding `CCC(=O)C1C(=O)c2ccccc2C1=O`, the growth was 105%.
For the molecule `COc1cc(OC)c(NC(=O)C(Sc2nc(C)cc(C)c2C#N)c2ccccc2)cc1Cl` (stereo not given), the growth was 96.4%.
Then `Cc1ccc(NC(=O)c2ccccc2Cl)cc1`, with 105%; and `ClCC(Cl)C1CCC(Cl)C(Cl)C1` (stereo not given), with 105%.
As for `NNC(=O)N/N=C1\C(=O)N(c2nccs2)C(=O)C(=O)C1c1nc2ccccc2s1` (stereo not given), the growth is 100%.
The figure for `CCOC(=O)c1cc(Cl)c(O)c(Cl)c1` is 108%; for `C=CC(C)C(C)(C)O` (stereo not given) it is 101%; for `C=CCOc1ccc(Cl)cc1Cl` it is 109%.
For `O=Cc1ccc(O)c(O)c1`, the growth is 91.2%.
As for `Cc1ccc([N+](=O)[O-])c(C)n1`, the growth was 107%.
For `C/C(=N\O)c1ccccn1`, the growth was 93.8%.
As to `Cc1[nH]nc(C(N)=O)c1[N+](=O)[O-]`, the growth was 103%.
The figure for `CC(C)NC(=O)OCc1c(COC(=O)NC(C)C)c(-c2ccc(Cl)cc2)n2c1CCC2` is 100%; for `CCOC(=O)c1c[nH][nH]c1=O` it is 111%.
Take `O=c1n(CC2CO2)c(=O)n(CC2CO2)n1CC1CO1` (stereo not given): the growth is 84.4%.
Consider `Cc1c(-c2ccc(C3CCCCC3)cc2)nc2ccc(F)cc2c1C(=O)O`, for which the growth was 32%.
With `NC(CO)(CO)c1ccccc1`, the growth was 94.5%.
